Measurements reported in ChEMBL document CHEMBL1961873, “Compounds: GSK PKIS; Assays: Nanosyn kinase panel” (2012).

Columns and labels:
[1] = target: Ribosomal protein S6 kinase alpha-6 (Homo sapiens) (UniProt Q9UK32); settings: at 1 µM;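 further: each value is a mean inhibition of RSK4 from a GSK PKIS panel screen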
[2] = target: T1, Serine/threonine-protein kinase Sgk1 (Homo sapiens) (UniProt O00141); settings: at 0.1 µM
T1 sequence (whole entry): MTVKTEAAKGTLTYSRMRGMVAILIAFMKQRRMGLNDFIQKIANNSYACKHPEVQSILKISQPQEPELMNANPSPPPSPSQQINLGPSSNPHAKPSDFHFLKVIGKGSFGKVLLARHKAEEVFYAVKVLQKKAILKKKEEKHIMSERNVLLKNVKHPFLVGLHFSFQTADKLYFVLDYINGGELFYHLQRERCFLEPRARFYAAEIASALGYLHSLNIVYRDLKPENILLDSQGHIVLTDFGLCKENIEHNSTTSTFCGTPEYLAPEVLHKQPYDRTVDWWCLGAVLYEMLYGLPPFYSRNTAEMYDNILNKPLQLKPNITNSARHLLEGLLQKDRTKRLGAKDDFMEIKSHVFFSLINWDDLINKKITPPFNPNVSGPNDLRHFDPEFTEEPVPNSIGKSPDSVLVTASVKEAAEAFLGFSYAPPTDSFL

[3] = target: T1, Serine/threonine-protein kinase Sgk1 (Homo sapiens); settings: at 1 µM
[4] = target: T2, Serine/threonine-protein kinase Sgk2 (Homo sapiens) (UniProt Q9HBY8); settings: at 0.1 µM
T2 sequence (whole entry): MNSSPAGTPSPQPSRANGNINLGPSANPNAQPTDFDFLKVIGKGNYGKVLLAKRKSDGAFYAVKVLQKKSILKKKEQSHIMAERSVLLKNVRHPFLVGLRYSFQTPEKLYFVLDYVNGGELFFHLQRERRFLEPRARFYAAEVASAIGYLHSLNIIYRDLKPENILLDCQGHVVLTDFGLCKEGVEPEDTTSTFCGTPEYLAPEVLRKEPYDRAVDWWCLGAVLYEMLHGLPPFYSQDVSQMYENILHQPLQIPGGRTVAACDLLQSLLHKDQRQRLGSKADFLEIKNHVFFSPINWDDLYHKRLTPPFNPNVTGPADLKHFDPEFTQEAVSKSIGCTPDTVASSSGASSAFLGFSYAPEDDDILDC

[5] = target: T2, Serine/threonine-protein kinase Sgk2 (Homo sapiens); settings: at 1 µM
[6] = target: T3, Serine/threonine-protein kinase Sgk3 (Homo sapiens) (UniProt Q96BR1); settings: at 0.1 µM
T3 sequence (whole entry): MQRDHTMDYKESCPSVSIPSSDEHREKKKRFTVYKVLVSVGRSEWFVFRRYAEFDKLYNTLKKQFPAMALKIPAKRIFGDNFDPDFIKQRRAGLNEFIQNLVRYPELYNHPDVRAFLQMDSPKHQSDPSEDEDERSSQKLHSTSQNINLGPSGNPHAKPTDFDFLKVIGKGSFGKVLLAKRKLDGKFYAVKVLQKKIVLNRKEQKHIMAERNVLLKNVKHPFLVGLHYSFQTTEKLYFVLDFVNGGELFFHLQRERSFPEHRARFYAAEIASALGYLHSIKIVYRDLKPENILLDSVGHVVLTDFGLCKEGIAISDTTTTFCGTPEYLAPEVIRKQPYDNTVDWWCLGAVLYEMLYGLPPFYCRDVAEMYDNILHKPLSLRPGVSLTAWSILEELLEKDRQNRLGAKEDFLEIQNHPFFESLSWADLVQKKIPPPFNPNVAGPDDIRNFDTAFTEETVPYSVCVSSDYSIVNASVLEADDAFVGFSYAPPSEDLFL

[7] = target: T3, Serine/threonine-protein kinase Sgk3 (Homo sapiens); settings: at 1 µM
[8] = target: 5'-AMP-activated protein kinase catalytic subunit alpha-1 (Homo sapiens) (UniProt Q13131); settings: at 0.1 µM
[9] = target: 5'-AMP-activated protein kinase catalytic subunit alpha-1 (Homo sapiens) (UniProt Q13131); settings: at 1 µM
[10] = target: 5'-AMP-activated protein kinase catalytic subunit alpha-2 (Homo sapiens) (UniProt P54646); settings: at 0.1 µM;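 further: mean inhibition measured on the AMPK complex of alpha2, beta1 and gamma1 subunits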
5'-AMP-activated protein kinase catalytic subunit alpha-2 (Homo sapiens), sequence (P54646 whole entry, looked up): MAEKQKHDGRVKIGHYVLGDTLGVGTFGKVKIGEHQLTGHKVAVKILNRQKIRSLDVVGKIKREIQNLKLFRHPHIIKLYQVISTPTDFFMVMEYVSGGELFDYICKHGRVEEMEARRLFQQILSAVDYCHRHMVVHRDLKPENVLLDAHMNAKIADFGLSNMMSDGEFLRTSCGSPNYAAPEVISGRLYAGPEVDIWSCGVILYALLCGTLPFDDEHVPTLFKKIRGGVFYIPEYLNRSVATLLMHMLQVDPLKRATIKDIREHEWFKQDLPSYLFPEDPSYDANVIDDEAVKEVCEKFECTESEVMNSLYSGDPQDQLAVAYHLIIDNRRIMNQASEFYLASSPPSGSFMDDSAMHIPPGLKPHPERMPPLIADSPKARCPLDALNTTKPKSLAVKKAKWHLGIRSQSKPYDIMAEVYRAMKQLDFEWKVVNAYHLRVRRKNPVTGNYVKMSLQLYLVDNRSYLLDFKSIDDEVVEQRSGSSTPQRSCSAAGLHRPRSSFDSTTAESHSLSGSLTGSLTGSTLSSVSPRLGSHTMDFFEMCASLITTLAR

Ribosomal protein S6 kinase alpha-6 (Homo sapiens), sequence (Q9UK32 whole entry): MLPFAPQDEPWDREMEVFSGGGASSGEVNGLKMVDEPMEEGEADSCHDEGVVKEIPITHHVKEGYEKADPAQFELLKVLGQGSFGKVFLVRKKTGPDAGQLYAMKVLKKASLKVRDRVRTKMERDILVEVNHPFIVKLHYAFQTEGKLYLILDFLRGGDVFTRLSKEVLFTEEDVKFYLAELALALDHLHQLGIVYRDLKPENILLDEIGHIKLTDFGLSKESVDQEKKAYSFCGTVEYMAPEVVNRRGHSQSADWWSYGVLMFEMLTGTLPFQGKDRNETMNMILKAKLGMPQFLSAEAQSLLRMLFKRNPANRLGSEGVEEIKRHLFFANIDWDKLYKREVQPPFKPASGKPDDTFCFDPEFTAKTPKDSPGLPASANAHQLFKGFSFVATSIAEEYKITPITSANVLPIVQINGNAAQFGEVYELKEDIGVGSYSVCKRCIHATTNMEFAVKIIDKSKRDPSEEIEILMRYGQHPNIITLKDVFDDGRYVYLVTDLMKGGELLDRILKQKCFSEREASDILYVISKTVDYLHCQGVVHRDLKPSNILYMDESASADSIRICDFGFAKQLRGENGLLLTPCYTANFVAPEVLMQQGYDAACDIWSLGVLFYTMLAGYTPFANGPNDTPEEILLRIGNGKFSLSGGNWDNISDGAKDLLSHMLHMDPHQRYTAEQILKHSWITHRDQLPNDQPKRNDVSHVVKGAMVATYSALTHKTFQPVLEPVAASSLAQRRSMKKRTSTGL
5'-AMP-activated protein kinase catalytic subunit alpha-1 (Homo sapiens), sequence (Q13131 whole entry, looked up): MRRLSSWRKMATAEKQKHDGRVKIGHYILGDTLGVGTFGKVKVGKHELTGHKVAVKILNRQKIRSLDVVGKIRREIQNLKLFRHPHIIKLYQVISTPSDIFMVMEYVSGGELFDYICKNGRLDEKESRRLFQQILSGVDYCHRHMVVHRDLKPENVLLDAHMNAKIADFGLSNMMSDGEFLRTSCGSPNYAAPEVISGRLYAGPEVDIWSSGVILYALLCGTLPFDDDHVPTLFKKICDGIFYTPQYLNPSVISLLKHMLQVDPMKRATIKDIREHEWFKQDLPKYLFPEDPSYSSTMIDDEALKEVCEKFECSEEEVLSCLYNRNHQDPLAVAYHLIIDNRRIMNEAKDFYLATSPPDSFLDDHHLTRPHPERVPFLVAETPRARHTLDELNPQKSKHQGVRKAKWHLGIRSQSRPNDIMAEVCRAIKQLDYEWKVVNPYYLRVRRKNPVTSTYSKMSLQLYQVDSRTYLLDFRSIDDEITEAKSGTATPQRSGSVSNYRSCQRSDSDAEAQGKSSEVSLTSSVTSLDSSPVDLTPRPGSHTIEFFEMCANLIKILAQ

| Structure (SMILES) | inhibition [1] [%] | inhibition [2] [%] | inhibition [3] [%] | inhibition [4] [%] | inhibition [5] [%] | inhibition [6] [%] | inhibition [7] [%] | inhibition [8] [%] | inhibition [9] [%] | inhibition [10] [%] |
| --- | --- | --- | --- | --- | --- | --- | --- | --- | --- | --- |
| Fc1ccc(-c2ncn(C3CCNCC3)c2-c2ccnc(Oc3ccccc3)n2)cc1 | -1.23 | 0.46 | 0.24 | 0.49 | 2.09 | 0.78 | 2.18 | 2.1 | 0.47 | 2.07 |
| CCn1c(-c2nonc2N)nc2c(C#CC(C)(C)O)nc(O[C@@H](CN)c3ccccc3)cc21 | 23.4 | 4 | 34.2 | 5.31 | 3.43 | 64.9 | 94.2 | 79.2 | 88.1 | 24.6 |
| COc1cccc(-n2ncc3c(N/N=C/c4ccncc4)ncnc32)c1 | 4.33 | 6.01 | 16.1 | 4.49 | 11.9 | 5.19 | 6.6 | 2.59 | 9.15 | 2.26 |
| CCn1c(-c2nonc2N)nc2c(C#CC(C)(C)O)ncc(OC[C@@H]3CCCN3)c21 | 8.09 | 1.28 | 2.09 | 3.27 | 2.29 | 12.7 | 47.4 | 6 | 39.3 | 0.91 |
| COc1cc2c(cc1Nc1nc(Nc3ccsc3C(N)=O)c3cc[nH]c3n1)N(C(=O)CN(C)C)CCC2 | 16.4 | 3.82 | 2.11 | 2.89 | 2.84 | -0.08 | -0.04 | 1.03 | -0.4 | 0.93 |
| NS(=O)(=O)c1ccc(-c2ccc3c(NC(=O)C4CC4)n[nH]c3c2)cc1 | 3.54 | 0.35 | 14.6 | -0.5 | 3.35 | -0.5 | -1.93 | 2.61 | 2.22 | -0.68 |
| CCn1c(-c2nonc2N)nc2c(C#CC(C)(C)O)ncc(OCC3CCNCC3)c21 | 7.82 | 5.12 | 10.5 | 2.67 | 8.07 | 21.6 | 67.4 | 13.8 | 51.9 | 3.32 |
| COc1cc(C=NNc2ncnc3c2cnn3Cc2ccccc2)ccc1O | 2.26 | -3.31 | 3.11 | -3 | -2.21 | -2.5 | -0.29 | -1.23 | -0.19 | -2.17 |
| Nc1nonc1-c1nc2cnccc2n1C1CCCCC1 | 30.9 | 1.2 | 13.2 | 5.9 | 40.5 | 7.01 | 41.7 | 0.66 | 5.36 | -0.2 |
| NC(=O)c1sc(-n2cnc3cc(C(F)(F)F)ccc32)cc1OCc1ccccc1Br | 1.95 | 1.54 | 2.43 | 0.68 | -0.08 | -0.31 | 4.18 | 2.29 | 2.17 | 2.18 |
| COc1cccc(COc2cc(-n3cnc4ccccc43)sc2C(N)=O)c1 | 2.04 | 3.04 | 0.63 | -0.02 | -0.45 | -1.95 | -0.21 | 0.92 | 2.35 | -0.66 |
| Cc1cc(-c2ccco2)cc(C)c1/C=C/c1cncc(-c2nn[nH]n2)c1 | -0.53 | 2.78 | 0.73 | -0.62 | -1.7 | -0.03 | -0.92 | 0.43 | 1.33 | 0.25 |
| NS(=O)(=O)c1ccc(N/C=C2\C(=O)Nc3ccc4ncsc4c32)cc1 | 59.9 | 9.85 | 47.5 | 4.72 | 18.4 | 3.8 | 10.2 | 21.1 | 59.9 | 14.4 |
| CCn1c(-c2nonc2N)nc2c(C#CCN)ncc(OCCCN)c21 | 15.3 | 1.23 | 5.38 | -0.28 | 8.17 | 5.66 | 40.1 | 0.48 | 4.78 | 2.63 |
